Hit rate of the full screen: of about 410,000 compounds, about 260 (0.063%) were called active. Entries that show only a call come without a potency. About 2% were inconclusive and are not listed. Calls follow the shape of the dose curve; as a rule, active = well fitted activation curve with a large enough effect; inconclusive = small, poorly fitted or top-dose-only effect; inactive = no such curve, though single readings can be large or run the other way. Only a selection was taken, and actives are over-represented in it overall.
Assay: qHTS for compounds that reverse cellular toxicity of Amyloid beta (A-beta) peptide in yeast: Primary Screen; also: nearly all actives have a fitted effect of over 55% in size
Conditions: yeast expressing A-beta42, growth rescue, OD600, 48 h; series mostly up to 46.1 µM
From the text: The A-beta peptide is produced by the processing of the amyloid precursor protein (APP) by two proteases, beta and gamma secretases. […] A-beta42 is regarded as the most amyloidogenic form due to its hydrophobicity; however, precisely how A-beta42 induces neurotoxicity is unclear. To understand further this biology and its potential therapeutic implications for human neurodegenerative disease, a quantitative high-throughput screen for compounds that reverse the cellular toxicity of the A-beta peptide was developed. A yeast based screen was used because it recapitulates the salient feature of protein mis-folding disorder accurately. This cell-based phenotypic screen provides a significant, unbiased advantage by letting the compounds and models inform us which proteins or pathways are most relevant. The ideal chemical candidates would therefore have activity in both our primary yeast and secondary neuronal toxicity assays, as well as in mouse models. They will be valuable tools for dissecting diverse protein homeostasis pathologies and could potentially become the focus for future pre-clinical development. For this luminescence assay, inhibition of A-beta rescues the toxic effect in the yeast cell, resulting in increase of signals and the desired phenotype of "Activator". This screen is run against the Molecular Libraries Small Molecule Repository (MLSMR) and the NCGC Sytravon Library Collection.
NIH Chemical Genomics Center [NCGC]
NIH Molecular Libraries Probe Centers Network [MLPCN]
Assay Submitter (PI): Susan Lindquist, Whitehead Institute, Massachusetts Institute of Technology
[1] Vassar R,et al (1999). Beta-secretase cleavage of Alzheimer's amyloid precursor protein by the transmembrane aspartic protease BACE. Science. 286: 735-741.
[2] Yan R, et al (1999). Membrane-anchored aspartyl protease with Alzheimer's disease beta-secretase activity. Nature. 402: 533-536.
Two and a half microliter / well of yeast growth medium were dispensed in a 1536 assay plate. Compounds were pinned using the Kalypsys robotic system followed by addition of 2.5 uL / well yeast solution. The assay plates were incubated at 30 C. After 48 hr, the absorbance signal at 600 nm was obtained using the PerkinElmer ViewLux plate reader to assess yeast growth. The data was normalized to the positive control of an equimolar mixture of ferric chloride (FeCl3) and clioquinol and to the negative control DMSO.
With `CCc1ccccc1NC(=O)N1CCN(C(=O)c2nsc3ccccc23)CC1` the Potency was “inactive”. For `CCOC(=O)c1c(NC(=O)CSc2cn(CCNC(=O)c3cccc(C(F)(F)F)c3)c3ccccc23)sc2c1CCC2`, the Potency was “inactive”. For `Cc1ccc(Cl)cc1N1CCN(C(=O)c2cccn3c(=O)c4cc(Cl)ccc4nc23)CC1`, the Potency was “inactive”. In the case of `Cc1ccc(C(=O)N2CCc3cc(CNC(=O)c4ccc(Br)cc4)ccc32)cc1`, the Potency is reported as “inactive”. For `Cc1ccc(C2c3[nH]c4ccccc4c3CCN2C(=O)c2cccc(C)c2)cc1` (centres undefined), the Potency was “inactive”. With `Cc1ccc(Oc2c(C(F)(F)F)oc3c(CN4CCCCC4)c(O)ccc3c2=O)cc1` the Potency was “inactive”. For `COc1cccc(CNC(=O)CN2C(=O)CCc3cc(S(=O)(=O)N4CCOCC4)ccc32)c1`, the Potency was “inactive”. For `CCOC(=O)c1cnc2c(C)cc(Cl)cc2c1NCCc1ccc(OC)c(OC)c1`, the Potency was “inactive”. With `CC(=O)N1CCCc2ccc(NS(=O)(=O)c3ccc(F)cc3F)cc21` the Potency was “inactive”. For `CCOCCc1nn2c(=O)cc(COC(=O)CNC(=O)c3ccc(C(C)(C)C)cc3)nc2s1`, the Potency was “inactive”. For `O=C(Nc1c(C(=O)N2CCN(c3ccc(F)cc3)CC2)oc2ccccc12)c1ccco1`, the Potency was “inactive”. With `COc1ccc(NS(=O)(=O)c2cc3c4c(c2)CC(=O)N4CCC3)cc1Cl` the Potency was “inactive”. With `COc1cccc(NC(=O)CSC2=Nc3ccccc3C3=NC(CC(=O)NC4CCCCC4)C(=O)N23)c1` (centres undefined) the Potency was “inactive”. For `O=C(CSc1nccn1-c1ccc(F)cc1)Nc1cccc2ccccc12`, the Potency was “inactive”. In the case of `COc1ccc(C2C(=O)N(C3CCCCC3)CC(=O)N2Cc2ccccc2Cl)cc1OC` (centres undefined), the Potency is reported as “inactive”. For `CCCCCn1c(=O)[nH]c2cc(C(=O)NCCN(C)CCCC)ccc2c1=O`, the Potency was “inactive”. In the case of `COc1cc2nc(SCc3ccc(F)cc3)n3nc(CCn4c(C)nc5ccccc54)nc3c2cc1OC`, the Potency is reported as “inactive”. In the case of `O=C(CCC1N=C2c3ccccc3N=C(SCc3ccccc3F)N2C1=O)NCCc1ccccc1` (centres undefined), the Potency is reported as “inactive”. With `CCOc1ccc(-c2cc3nc(C4CCN(C(=O)OC(C)(C)C)CC4)c(C(=O)Nc4cccc(CC)c4)cn3n2)cc1` the Potency was “inactive”. With `O=C(CSc1nnc(-c2ccccc2F)o1)Nc1cccc(C(F)(F)F)c1` the Potency was “inactive”. For `Cc1ccc(-n2nnnc2CNC(=O)c2ccccc2C)cc1C`, the Potency was “inactive”. With `CCOc1ccccc1NC(=O)Cn1c(=O)n(Cc2ccccc2)c(=O)c2c(C)c(C(=O)N(C)C)sc21` the Potency was “inactive”. In the case of `Cc1ccc2nc(COc3cccc(NC(=O)c4cccc(Cl)c4)c3)cc(=O)n2c1`, the Potency is reported as “inactive”. With `COc1cc(C(=O)Nc2ccc(-n3c(C)nc4ccccc4c3=O)cc2)cc(OC)c1OC` the Potency was “inactive”. In the case of `CC1=C(C(=O)OCc2ccc(C)cc2)C(c2c(Cl)cccc2Cl)CC(=O)N1` (centres undefined), the Potency is reported as “inactive”. In the case of `Cc1ccc(OCCn2c(CNc3ccccc3C)nc3ccccc32)cc1`, the Potency is reported as “inactive”. In the case of `CCC1CCCCN1C(=O)Cn1c(=O)n(CCCCCC(=O)NCc2ccccc2)c(=O)c2sccc21` (centres undefined), the Potency is reported as “inactive”. In the case of `Cc1ccc(CNS(=O)(=O)c2ccc(-c3cc(C(F)(F)F)on3)s2)cc1`, the Potency is reported as “inactive”. In the case of `CN(Cc1ccccc1)C(=O)c1cc2c(=O)n(C)c3ccccc3c2s1`, the Potency is reported as “inactive”. In the case of `CCOC(=O)c1ccccc1NC(=O)c1nn(-c2ccc(OC)c(Cl)c2)c(=O)c2c1c1ccccc1n2C`, the Potency is reported as “inactive”. With `Cc1onc(-c2ccc(F)cc2F)c1C(=O)Nc1cccc(C(F)(F)F)c1` the Potency was “inactive”. With `O=C(NC1(C(F)(F)F)N=C(c2ccccc2)N(C2CCCCC2)C1=O)c1ccccc1F` (centres undefined) the Potency was “inactive”. With `Cc1c(NC(=O)C(C)(C)C)cccc1-c1nc2ccccc2s1` the Potency was “inactive”. In the case of `CCCCn1c(=N)c(S(=O)(=O)c2ccccc2)cc2c(=O)n3cccc(C)c3nc21`, the Potency is reported as “inactive”. In the case of `CCN(c1ncnc2c1cnn2-c1ccc(C)cc1)C1CCCCC1`, the Potency is reported as “inactive”. With `COc1ccc(C2=NC(c3ccncc3)=Nc3ccc(Br)cc3N2)cc1` the Potency was “inactive”. In the case of `CCOC(=O)C1CCN(c2csc3ccc(C)cc3c2=O)CC1`, the Potency is reported as “inactive”. With `COc1ccc(OCCCn2c(C)nc3cc(C)c(C)cc32)cc1` the Potency was “inactive”. In the case of `O=C(NC1CCCCC1)c1ccc2c(c1)N(Cc1ccc(Cl)cc1)C(=O)c1ccccc1S2=O` (centres undefined), the Potency is reported as “inactive”. For `Fc1ccc(Nc2nc(SCc3ccccc3Cl)nc3ccccc23)cc1`, the Potency was “inactive”. In the case of `COc1ccccc1CNC(=O)C(Cc1ccccc1)NS(=O)(=O)c1ccc2c(c1)oc(=O)n2C` (centres undefined), the Potency is reported as “inactive”. For `Cc1ccc(N(CC(=O)NCc2ccc(Cl)cc2)S(=O)(=O)N(C)C)cc1`, the Potency was “inactive”. For `COc1ccc(CCNC(=O)Cn2c(=O)n(-c3ccccc3)c(=O)c3c(C)c(C)sc32)cc1OC`, the Potency was “inactive”. With `COc1ccccc1N1CCN(C(=O)C2CCN(S(=O)(=O)c3c(C)noc3/C=C/c3ccc(C)cc3)CC2)CC1` the Potency was “inactive”. With `COc1ccc(C(=O)NC(=S)NC2CCCCC2)cc1` the Potency was 12.6 µM (active). For `Cn1c(=O)c2c(nc(Oc3ccc(C#N)cc3)n2Cc2ccc(Cl)cc2Cl)n(C)c1=O`, the Potency was “inactive”. With `Cc1cccc(OCCSc2nc3ccccc3n2CC(=O)N2CCCCC2)c1C` the Potency was “inactive”. In the case of `N#Cc1nc(/C=C/c2ccc(F)cc2)oc1NC1CCCCC1`, the Potency is reported as “inactive”. With `Cc1ccccc1-n1c(=O)c2ccccc2n(Cc2ccc(F)cc2)c1=O` the Potency was “inactive”. With `Cc1ccc(C(=O)CSc2nc(-c3ccccc3)nc3c2CCCC3)c(C)c1` the Potency was “inactive”. With `COc1ccc(OC)c(CCNC(=O)CCCn2c(=O)c3cccn3c3cccnc32)c1` the Potency was “inactive”. In the case of `COc1ccc(-c2onc(C)c2C)cc1S(=O)(=O)NCc1cccs1`, the Potency is reported as “inactive”. With `Cc1nnc(N2CCCC(C(=O)NCCN(C)C)C2)c2nn(-c3ccccc3)c(C)c12` (centres undefined) the Potency was “inactive”. With `CCc1cccc(C)c1Nc1c(-c2ccc(N(C)C)cc2)nc2ncccn12` the Potency was “inactive”. For `Cc1cc2n(n1)C(c1cc(C(C)(C)C)c(O)cc1O)Nc1ccccc1-2` (centres undefined), the Potency was “inactive”. For `CCCN(CCC)C(=O)C1CCCN(c2ncnc3c2nc2n3CCCCC2)C1` (centres undefined), the Potency was “inactive”. For `COc1ccccc1NC(=O)c1sc2nc(C)c(C(=O)Nc3ccc(Cl)cc3)c(-c3ccc(Br)cc3)c2c1N`, the Potency was “inactive”. With `Cc1ccc(S(=O)(=O)c2nc(-c3cccs3)oc2N2CCCCC2)cc1` the Potency was “inactive”. For `CCN(C(=O)Cn1cc(S(=O)(=O)N2CCN(c3ccccc3F)CC2)c2ccccc2c1=O)c1ccc(C)c(C)c1`, the Potency was “inactive”. For `O=C1[C@H]2[C@@H](c3ccc(C(F)(F)F)cc3)N[C@]3(CCCN(Cc4ccc(Cl)cc4)C3=O)[C@H]2C(=O)N1Cc1ccccc1`, the Potency was 8.91 µM (active). With `COCCN(Cc1ccco1)C(=O)Cn1ncc2c([nH]c3ccccc32)c1=O` the Potency was “inactive”. In the case of `Cc1ccc(NC(=O)c2nc(S(=O)(=O)Cc3cccc(C)c3)ncc2Cl)cc1`, the Potency is reported as “inactive”. With `Cc1ccc(C(=O)Nc2ccc3[nH]c(=O)c(=O)[nH]c3c2)cc1` the Potency was “inactive”. For `Cc1nn(CC(=O)NCCc2ccccc2)c(=O)c2c1sc1ccccc12`, the Potency was “inactive”. With `COc1ccccc1OCCC(=O)OCC(=O)NC(=O)NC(C)(C)C` the Potency was “inactive”. For `COc1ccc(CNC(=O)Cc2coc3ccc(C(C)C)cc23)cc1`, the Potency was “inactive”. With `O=C(NC1CC(=O)N(c2ccc(Cl)cc2)C1)C1CCCC1` (centres undefined) the Potency was “inactive”. With `COc1ccc(-c2cccc(NS(=O)(=O)c3cc(C)c(OC)c(C)c3C)c2)nn1` the Potency was “inactive”. For `CCOc1ccc(CNC(=O)c2ccc(CS(=O)c3ccccc3)o2)cc1` (centres undefined), the Potency was “inactive”. In the case of `CCOc1ccccc1NC(=O)CSc1ncc(S(=O)(=O)c2ccc(C(C)(C)C)cc2)c(=O)[nH]1`, the Potency is reported as “inactive”. In the case of `C#CCOc1ccc(C2CC(=O)Nc3c2c(C)nn3-c2nc(C)cc(C)n2)cc1` (centres undefined), the Potency is reported as “inactive”. With `CCc1cc2c(cc3c(=O)n(CC(=O)NCc4cccc(Cl)c4)nc(CC)n32)s1` the Potency was “inactive”. With `COc1ccccc1OCC(=O)Nc1nnc2n1CCS2` the Potency was “inactive”. With `Cc1cccc(NC(=O)C2CCCN2S(=O)(=O)c2cccc3nsnc23)c1C` (centres undefined) the Potency was “inactive”. With `CCn1c2c(c(=O)n3ncc(C(=O)N4CCN(c5ccccc5)CC4)c13)CN(Cc1ccc(OC)cc1)CC2` the Potency was “inactive”. In the case of `COc1ccc(CNC(=O)Cn2nnc(-c3ccccc3F)n2)cc1`, the Potency is reported as “inactive”. For `Cc1cc2nn(-c3ccc(Cl)cc3)nc2cc1NC(=O)C(C)C`, the Potency was “inactive”. For `CCOc1ccc(C(=O)NC(=S)Nc2ccc(N3CCOCC3)c(Cl)c2)cc1[N+](=O)[O-]`, the Potency was “inactive”. With `COc1cc(OC)c(NC(=O)N2CC3CCCN3c3ccccc32)cc1Cl` (centres undefined) the Potency was “inactive”. For `Cn1c(=O)n(Cc2c(F)cccc2Cl)c(=O)c2c1nc1n2CCN1c1ccc(F)cc1`, the Potency was “inactive”. For `COCCn1c(CCC(=O)Nc2cc(C)ccc2C)nc2cccnc21`, the Potency was “inactive”. For `CCOC(=O)c1ccc(NC(=O)Cn2cc(S(=O)(=O)Cc3ccccc3F)c3ccccc32)cc1`, the Potency was “inactive”. For `COc1cc(OC)c(OC)cc1/C=C/c1nc2cc3ccccc3cc2c(=O)n1-c1ccc(F)c(Cl)c1`, the Potency was “inactive”. In the case of `COc1ccc(-c2nc3ccccc3o2)cc1NC(=O)c1cc([N+](=O)[O-])ccc1N1CCOCC1`, the Potency is reported as “inactive”. In the case of `Cc1cccc(N2CCN(C3=C(c4ccccc4)C(=O)c4ccccc43)CC2)c1C`, the Potency is reported as “inactive”. With `CCOC(=O)c1cnc2c(C)cc(C)cc2c1Nc1ccc(N2CCOCC2)cc1` the Potency was “inactive”. With `CCCCN(C)S(=O)(=O)c1ccc(C(=O)Nc2sc3c(c2C(N)=O)CC(C)(C)NC3(C)C)cc1` the Potency was “inactive”. For `Cn1c(=O)cc(OCC(=O)N2CCN(c3ccccc3)CC2)c2ccccc21`, the Potency was “inactive”. With `O=S(=O)(Nc1ccc2nc(-c3cccc(Cl)c3)oc2c1)c1ccccc1` the Potency was “inactive”.

— PubChem BioAssay AID1347071 (National Center for Advancing Translational Sciences (NCATS), 2019)
Potency is read from the fitted curve at half-maximal effect.
